Experiments:
Test in all cases: log2 ratio of Biotin-Ahx-Ub-VS probe labelling (fragment/DMSO); higher = less target engagement (more negative = stronger competition), active = hit call of the paper (q ≤ 0.05, log2 ratio ≤ -1)
Conditions in all cases: compound concentration: 200 uM; treatment time: 3 h
OTUD6B = molecular target: T1, OTUD6B (UniProt Q8N6M0)
T1 sequence (whole entry): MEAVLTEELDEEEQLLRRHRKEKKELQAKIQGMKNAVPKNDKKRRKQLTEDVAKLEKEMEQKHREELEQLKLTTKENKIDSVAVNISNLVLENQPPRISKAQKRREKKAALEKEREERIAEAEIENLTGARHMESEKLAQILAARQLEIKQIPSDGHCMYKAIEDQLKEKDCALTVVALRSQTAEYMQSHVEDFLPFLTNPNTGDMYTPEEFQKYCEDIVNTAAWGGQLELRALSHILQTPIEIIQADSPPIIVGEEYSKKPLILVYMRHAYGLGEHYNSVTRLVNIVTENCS
Procedure, shortened: (§1)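 The table lists average log2 ratios of fragment over vehicle, from an unpaired t-test on global-median-normalised Spectronaut label-free quantities. Proteins with ≥2 unique peptides were used. Samples were HEK293T lysate (495 µg) treated in triplicate with fragment at 200 µM or vehicle for 3 h, then with Biotin-Ahx-Ub-VS (0.5 µM final) for 1 h, with labelled DUBs NeutrAvidin-enriched and run by diaPASEF LC-MS/MS.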

OTUD7B = molecular target: T2, OTUD7B (UniProt Q6GQQ9)
T2 sequence (whole entry): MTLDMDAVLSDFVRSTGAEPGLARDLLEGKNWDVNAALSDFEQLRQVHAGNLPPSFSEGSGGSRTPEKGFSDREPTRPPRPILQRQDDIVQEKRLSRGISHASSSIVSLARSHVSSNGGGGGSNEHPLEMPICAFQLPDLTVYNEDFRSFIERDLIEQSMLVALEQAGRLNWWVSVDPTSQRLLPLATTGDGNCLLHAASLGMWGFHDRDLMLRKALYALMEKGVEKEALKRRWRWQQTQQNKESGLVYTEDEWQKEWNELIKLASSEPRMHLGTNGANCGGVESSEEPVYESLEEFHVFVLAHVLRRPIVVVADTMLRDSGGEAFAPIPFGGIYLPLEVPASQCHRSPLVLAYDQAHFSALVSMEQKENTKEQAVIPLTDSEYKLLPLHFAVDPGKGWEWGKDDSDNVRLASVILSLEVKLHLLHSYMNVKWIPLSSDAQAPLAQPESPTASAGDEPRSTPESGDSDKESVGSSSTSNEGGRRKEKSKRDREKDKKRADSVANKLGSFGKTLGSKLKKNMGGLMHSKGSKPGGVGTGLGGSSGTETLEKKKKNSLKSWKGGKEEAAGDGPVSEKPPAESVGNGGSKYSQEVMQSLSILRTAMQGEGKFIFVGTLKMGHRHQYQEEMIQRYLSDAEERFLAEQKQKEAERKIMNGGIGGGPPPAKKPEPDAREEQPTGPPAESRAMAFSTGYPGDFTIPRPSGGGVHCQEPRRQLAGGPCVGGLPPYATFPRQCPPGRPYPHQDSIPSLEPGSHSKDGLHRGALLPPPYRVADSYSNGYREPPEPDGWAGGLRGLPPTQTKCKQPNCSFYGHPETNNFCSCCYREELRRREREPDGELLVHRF
Procedure, shortened: as §1

PRPF8 = PRPF8 (UniProt Q6P2Q9)
Procedure, shortened: as §1

PSMD7 = molecular target: T3, PSMD7 (UniProt P51665)
T3 sequence (whole entry): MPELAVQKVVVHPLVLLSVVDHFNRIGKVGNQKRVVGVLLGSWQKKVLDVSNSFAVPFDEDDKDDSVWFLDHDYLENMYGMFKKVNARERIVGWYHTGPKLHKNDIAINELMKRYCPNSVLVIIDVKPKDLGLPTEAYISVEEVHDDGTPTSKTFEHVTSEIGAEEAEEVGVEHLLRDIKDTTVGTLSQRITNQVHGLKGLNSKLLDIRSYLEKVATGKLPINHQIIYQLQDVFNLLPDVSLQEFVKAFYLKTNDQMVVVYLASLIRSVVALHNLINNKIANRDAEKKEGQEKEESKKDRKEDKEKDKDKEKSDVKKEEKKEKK
Procedure, shortened: as §1

UCHL1 = UCHL1 (UniProt P09936)
UCHL1, sequence (P09936 whole entry, looked up): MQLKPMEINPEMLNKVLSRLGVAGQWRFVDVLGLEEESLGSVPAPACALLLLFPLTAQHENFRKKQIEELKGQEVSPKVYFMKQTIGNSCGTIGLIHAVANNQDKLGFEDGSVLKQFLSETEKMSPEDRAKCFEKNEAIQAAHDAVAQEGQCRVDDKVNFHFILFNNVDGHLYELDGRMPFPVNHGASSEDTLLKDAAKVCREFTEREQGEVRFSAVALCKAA
Procedure, shortened: as §1

UCHL3 = molecular target: T4, UCHL3 (UniProt P15374)
T4 sequence (whole entry): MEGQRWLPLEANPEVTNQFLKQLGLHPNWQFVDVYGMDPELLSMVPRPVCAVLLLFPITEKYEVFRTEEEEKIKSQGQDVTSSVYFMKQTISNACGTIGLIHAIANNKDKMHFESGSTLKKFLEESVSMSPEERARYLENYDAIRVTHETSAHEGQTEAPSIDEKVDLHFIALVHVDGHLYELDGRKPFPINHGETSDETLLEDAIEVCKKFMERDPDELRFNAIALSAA
Procedure, shortened: as §1

UCHL5 = molecular target: T5, UCHL5 (UniProt Q9Y5K5)
T5 sequence (whole entry): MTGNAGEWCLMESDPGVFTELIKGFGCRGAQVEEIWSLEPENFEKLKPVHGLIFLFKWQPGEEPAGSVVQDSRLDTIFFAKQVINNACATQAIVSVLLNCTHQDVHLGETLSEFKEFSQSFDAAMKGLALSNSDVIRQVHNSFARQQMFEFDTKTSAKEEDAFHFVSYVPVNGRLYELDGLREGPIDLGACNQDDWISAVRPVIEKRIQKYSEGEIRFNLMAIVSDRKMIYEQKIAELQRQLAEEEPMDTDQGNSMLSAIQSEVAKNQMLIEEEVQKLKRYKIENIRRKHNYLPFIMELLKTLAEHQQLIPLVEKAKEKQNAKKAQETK
Procedure, shortened: as §1

USP10 = USP10 (UniProt Q14694)
USP10, sequence (Q14694 whole entry): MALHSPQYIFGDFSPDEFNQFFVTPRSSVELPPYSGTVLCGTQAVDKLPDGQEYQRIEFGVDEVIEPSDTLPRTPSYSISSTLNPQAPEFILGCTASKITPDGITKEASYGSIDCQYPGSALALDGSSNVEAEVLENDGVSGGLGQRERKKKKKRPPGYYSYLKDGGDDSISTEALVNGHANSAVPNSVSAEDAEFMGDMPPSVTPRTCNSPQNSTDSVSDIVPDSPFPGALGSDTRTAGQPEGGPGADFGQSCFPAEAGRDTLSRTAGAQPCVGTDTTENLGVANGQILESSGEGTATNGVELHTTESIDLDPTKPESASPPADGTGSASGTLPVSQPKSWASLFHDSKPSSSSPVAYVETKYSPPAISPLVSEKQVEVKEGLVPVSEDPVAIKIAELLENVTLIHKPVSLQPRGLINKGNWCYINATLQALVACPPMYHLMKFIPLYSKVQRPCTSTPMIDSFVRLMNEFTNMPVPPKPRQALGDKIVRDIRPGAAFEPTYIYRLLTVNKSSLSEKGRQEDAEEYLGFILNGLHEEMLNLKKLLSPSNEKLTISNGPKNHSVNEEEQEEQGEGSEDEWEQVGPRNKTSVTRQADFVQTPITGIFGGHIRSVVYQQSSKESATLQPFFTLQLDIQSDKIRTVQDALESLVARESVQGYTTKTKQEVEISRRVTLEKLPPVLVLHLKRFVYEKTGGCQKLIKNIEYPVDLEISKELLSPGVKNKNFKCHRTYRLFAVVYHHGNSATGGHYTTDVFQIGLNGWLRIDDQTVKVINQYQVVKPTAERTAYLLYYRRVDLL
Procedure, shortened: as §1

USP15 = molecular target: T6, USP15 (UniProt Q9Y4E8)
T6 sequence (whole entry): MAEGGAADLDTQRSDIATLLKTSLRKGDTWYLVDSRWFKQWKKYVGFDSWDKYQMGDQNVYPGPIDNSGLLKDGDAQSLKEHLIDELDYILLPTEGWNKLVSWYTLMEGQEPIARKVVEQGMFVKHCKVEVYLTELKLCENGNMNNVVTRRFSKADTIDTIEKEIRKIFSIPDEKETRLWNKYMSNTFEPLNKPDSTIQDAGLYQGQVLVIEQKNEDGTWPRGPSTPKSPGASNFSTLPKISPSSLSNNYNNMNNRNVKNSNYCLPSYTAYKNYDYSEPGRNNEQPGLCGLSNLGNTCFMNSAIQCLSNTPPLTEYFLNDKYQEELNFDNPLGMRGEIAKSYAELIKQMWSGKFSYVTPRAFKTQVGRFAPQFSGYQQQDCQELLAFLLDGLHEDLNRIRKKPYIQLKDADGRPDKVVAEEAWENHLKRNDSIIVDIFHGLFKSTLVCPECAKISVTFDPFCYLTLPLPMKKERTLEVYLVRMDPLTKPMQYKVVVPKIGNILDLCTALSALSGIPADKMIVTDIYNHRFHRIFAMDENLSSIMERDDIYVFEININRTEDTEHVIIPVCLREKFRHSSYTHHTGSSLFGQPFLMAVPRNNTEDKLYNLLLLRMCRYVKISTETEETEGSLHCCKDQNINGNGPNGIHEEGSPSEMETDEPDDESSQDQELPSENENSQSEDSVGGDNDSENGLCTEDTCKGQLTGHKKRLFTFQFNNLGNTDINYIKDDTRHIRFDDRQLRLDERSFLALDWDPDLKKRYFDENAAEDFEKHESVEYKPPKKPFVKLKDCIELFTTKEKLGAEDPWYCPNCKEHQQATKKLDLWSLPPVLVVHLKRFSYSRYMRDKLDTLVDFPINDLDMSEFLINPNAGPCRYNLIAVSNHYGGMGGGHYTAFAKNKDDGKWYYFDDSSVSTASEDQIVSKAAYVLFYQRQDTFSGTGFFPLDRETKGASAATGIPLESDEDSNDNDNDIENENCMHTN
Procedure, shortened: as §1

USP16 = USP16 (UniProt Q9Y5T5)
USP16, sequence (Q9Y5T5 whole entry, looked up): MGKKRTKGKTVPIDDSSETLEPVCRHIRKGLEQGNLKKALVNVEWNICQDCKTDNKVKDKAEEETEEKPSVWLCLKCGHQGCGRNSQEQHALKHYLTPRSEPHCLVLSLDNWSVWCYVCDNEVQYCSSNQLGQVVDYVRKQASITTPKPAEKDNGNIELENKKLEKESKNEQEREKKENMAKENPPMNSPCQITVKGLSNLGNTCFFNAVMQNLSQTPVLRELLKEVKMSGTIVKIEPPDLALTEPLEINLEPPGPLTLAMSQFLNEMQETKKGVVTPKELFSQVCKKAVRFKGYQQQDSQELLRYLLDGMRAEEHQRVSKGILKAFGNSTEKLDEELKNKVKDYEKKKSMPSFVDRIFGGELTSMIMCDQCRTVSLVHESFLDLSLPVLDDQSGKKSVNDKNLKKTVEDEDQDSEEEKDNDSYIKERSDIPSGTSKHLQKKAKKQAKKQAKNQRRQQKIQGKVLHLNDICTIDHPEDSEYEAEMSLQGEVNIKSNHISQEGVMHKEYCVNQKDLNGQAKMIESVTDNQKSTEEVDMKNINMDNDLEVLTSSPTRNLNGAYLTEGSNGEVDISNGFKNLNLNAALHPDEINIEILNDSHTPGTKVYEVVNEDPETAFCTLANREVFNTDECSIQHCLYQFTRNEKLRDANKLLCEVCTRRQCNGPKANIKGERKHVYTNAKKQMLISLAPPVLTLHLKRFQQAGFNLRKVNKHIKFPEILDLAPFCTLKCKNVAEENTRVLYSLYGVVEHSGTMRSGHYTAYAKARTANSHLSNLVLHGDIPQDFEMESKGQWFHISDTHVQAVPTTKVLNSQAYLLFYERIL
Procedure, shortened: as §1

Measured: log2 ratio of Biotin-Ahx-Ub-VS probe labelling

O=C(CCl)N(Cc1ccsc1)C1CC1
inactive: OTUD6B 0.0351 | OTUD7B -0.317 | PRPF8 -0.0299 | PSMD7 -0.114 | UCHL1 -0.773 | UCHL3 0.415 | UCHL5 -0.238 | USP10 -0.125 | USP15 0.02 | USP16 0.463

— the supplement of paper PMC11732987, “Enantioselective OTUD7B fragment discovery through chemoproteomics screening and high-throughput optimisation” (Communications Chemistry, 2025)
